# Where “and” joins values, the source holds several entries; their conditions need not be identical. Equal entries are not always repeated. Results filed as inconclusive are left out. Calls of active or inactive are those of the source. Unless noted, how the calls were made is not given here.
# Columns and labels:
# [1] = circadian clock period modulators, cell-based, LOPAC library, luminescence reporter (AID 2774); settings: circadian reporter cells, at 7 µM, actives lie on both sides;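 further: values are relative to mean of DMSO wells on each plate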
# [2] = tested on: Hepatitis C virus NS3 helicase; test: HCV NS3 helicase inhibitors, primary screen, biochemical, fluorescence polarization, LOPAC1280 library (AID 687035; in the data active means inhibition above about 37%); settings: Purified HCV NS3 helicase, Cy5-dT15 ssDNA binding fluorescence polarization; stronger effect = higher value; concentration not given here
# [3] = Cy5 fluorescence quenching or enhancement artefacts, artefact control for HCV NS3 helicase inhibitor project, biochemical, LOPAC1280 (AID 687037); settings: Cy5-DNA-NS3h complex fluorescence interference counterscreen
# [4] = tested on: Aerobactin synthetase IucA (Klebsiella pneumoniae); test: IucA aerobactin synthetase inhibitors, biochemical, Tocris library, absorbance (AID 1345561); settings: purified IucA enzyme assay, absorbance (OD) read-out; stronger effect = lower value;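 tested at 8 µM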;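 further: 100% = enzyme without compound and 0% = no enzyme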
# [5] = tested on: Aerobactin synthetase IucA (Klebsiella pneumoniae, hypervirulent); test: IucA enzyme inhibition, biochemical, LOPAC library, absorbance readout (AID 1346212); settings: IucA enzyme assay, absorbance (OD) readout; stronger effect = lower value;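 tested at 8 µM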;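 further: 100% = no compound wells and 0% = no enzyme wells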
# [6] = growth inhibition of DIPG glioma cells, dose response, cell-based, JHH-DIPG-1, MIPE4.0, CellTiter-Glo, qHTS (AID 1347062; cut-off not given, nearly all actives have AC50 up to about 27 µM;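 on AC50: cells exposed to compound for two days before readout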); settings: JHH-DIPG-1 viability, CellTiter-Glo ATP luminescence
# [7] = growth inhibition of DIPG glioma cells, dose response, cell-based, SU-DIPG-IV, MIPE4.0, CellTiter-Glo, qHTS (AID 1347063; cut-off not given, nearly all actives have AC50 up to about 30 µM;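 further: compound exposure lasted 48 hours before the viability readout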); settings: SU-DIPG-IV viability, CellTiter-Glo ATP luminescence
# [8] = sensitizers of A549 cells to miR-34 induction, primary screen, imaging, A549 dox-inducible miR-34, nuclei and caspase counts (AID 1347080;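 active means compounds whose cell count with miR-34 switched on is under 0.7 times the count with it off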); settings: A549 miR-34 inducible, Hoechst nuclei count, 48 h
# [9] = phospholipid biosynthesis inhibitors in animal cells, primary screen, cell-based, LOPAC library, screen 4 (AID 1347384); settings: phospholipid biosynthesis inhibition screen, at 10 µM
# [10] = viability rescue of complex I mutant cybrids, primary screen, cell-based, galactose medium, ATP luminescence (AID 1645843;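 active means z-score of at least 1.8 in each of two replicates, scored against plate mean and spread of sample wells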;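 further: positive z means more ATP and so rescue of galactose-driven cybrid death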); settings: complex I mutant cybrid cells, 72 h, stronger effect = higher value
# [11] = liver-stage malaria parasite growth inhibition, primary screen, cell-based, HepG2, luciferase luminescence, HepG2 viability (AID 624349; in the data active means parasite load remaining mostly below about 12%, no sharp cut-off; inactive means mostly above about 10%;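 further: 100% = mean of DMSO negative control wells on the same plate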); settings: P. berghei liver stage in HepG2, luciferase luminescence, concentration not given here; parasite load remaining: stronger effect = lower value; viability: measured here: HepG2 viability without parasites
# [12] = differential killing of epithelial or mesenchymal cells, primary screen, imaging, PC-3E GFP, TEM4-18 mCherry, co-culture (AID 1345086;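 active means compounds killing one labelled cell type while sparing the other, by normalised counts and ratio limits, not self-fluorescent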;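 on all read-outs here: cells exposed to compound for 72 h before imaging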;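 on red/green cell ratio (normalised): normalised mesenchymal count divided by normalised epithelial count so high means epithelial killing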); settings: imaging cell counts, at 1 µM; for red/green cell ratio (normalised): actives lie on both sides
# [13] = survival rescue of mitochondrial mutant cells in low glucose, primary screen, MELAS cybrids, Rieske KO mouse fibroblasts, CellTiter-Glo (AID 1508586;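 active means mean z-score across replicates of 1.96 or higher in either the MELAS or the Rieske mutant cell line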;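 further: z relative to plate mean and SD of compound and empty wells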)
# [14] = growth inhibition of DIPG glioma cells, dose response, cell-based, SU-DIPG-XVII, MIPE5.0, CellTiter-Glo, qHTS (AID 1347060; cut-off not given, nearly all actives have AC50 up to about 26 µM); settings: SU-DIPG-XVII viability, CellTiter-Glo ATP luminescence
# [15] = growth inhibition of DIPG glioma cells, dose response, cell-based, SU-DIPG-XIII, MIPE4.0, CellTiter-Glo, qHTS (AID 1347061; cut-off not given, nearly all actives have AC50 up to about 37 µM;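 further: cells exposed to compound for 48 hours before readout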); settings: SU-DIPG-XIII viability, CellTiter-Glo ATP luminescence
# [16] = viability loss in pontine glioma line – cell-based, SU-DIPG-XXV, MIPE5.0, CellTiter-Glo, qHTS, dose response (AID 1347065; cut-off not given, nearly all actives have AC50 up to about 26 µM;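 further: cells exposed to compound for 48 hours before ATP readout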); settings: CellTiter-Glo ATP luminescence
# [17] = SU-DIPG-VI glioma cell viability, MIPE4.0 library, CellTiter-Glo luminescence, qHTS (AID 1347066; cut-off not given, nearly all actives have AC50 up to about 30 µM;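 further: cells exposed to compound for 48 hours before readout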); settings: CellTiter-Glo ATP luminescence
# [18] = JHH-DIPG-1 glioma cell viability, MIPE5.0 library, CellTiter-Glo luminescence, qHTS (AID 1347067; cut-off not given, nearly all actives have AC50 up to about 26 µM;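 further: cells exposed to compound for 48 hours before readout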); settings: JHH-DIPG-1 glioma viability, CellTiter-Glo ATP luminescence
# [19] = biological target: ATP-dependent translocase ABCB1 (Homo sapiens) (UniProt P08183); test: MDR1 (ABCB1) efflux transporter inhibition, cell-based (AID 377; in the data active means fluorescence slope change above about 50%); settings: MDR1-expressing cells, fluorescent substrate accumulation slope; stronger effect = higher value; concentration not given here
# [20] = hESC survival regulators, cell-based (AID 493140); settings: human embryonic stem cell survival screen; stronger effect = higher value;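 further: cells exposed to compounds for four days before counting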
# [21] = biological target: Mitogen-activated protein kinase 7 (Homo sapiens) (UniProt Q13164); test: ERK5 transactivation activators in reporter cells, primary screen, cell-based, HTS (AID 1508626;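 active means luciferase signal above three times the same-plate solvent-only control wells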;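 further: luciferase driven by Gal4-ERK5 fusion binding five Gal4 sites before minimal TATA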); settings: HeLa Gal4-ERK5 transactivation, 18 h, at 5 µM, stronger effect = higher value
# [22] = measured here: relative caspase fold change +Dox/-Dox
# [23] = measured here: total cells with miR-34 induction, stronger effect = lower value
# [24] = measured here: total cells without miR-34 induction
# [25] = measured here: epithelial PC-3E GFP cell survival
# [26] = measured here: mesenchymal TEM4-18 mCherry cell survival
# [27] = stronger effect = lower value, cell number ratio, induced over uninduced
# Sequence of Mitogen-activated protein kinase 7 (Homo sapiens) (Q13164 whole entry, looked up, the tested form may be a part): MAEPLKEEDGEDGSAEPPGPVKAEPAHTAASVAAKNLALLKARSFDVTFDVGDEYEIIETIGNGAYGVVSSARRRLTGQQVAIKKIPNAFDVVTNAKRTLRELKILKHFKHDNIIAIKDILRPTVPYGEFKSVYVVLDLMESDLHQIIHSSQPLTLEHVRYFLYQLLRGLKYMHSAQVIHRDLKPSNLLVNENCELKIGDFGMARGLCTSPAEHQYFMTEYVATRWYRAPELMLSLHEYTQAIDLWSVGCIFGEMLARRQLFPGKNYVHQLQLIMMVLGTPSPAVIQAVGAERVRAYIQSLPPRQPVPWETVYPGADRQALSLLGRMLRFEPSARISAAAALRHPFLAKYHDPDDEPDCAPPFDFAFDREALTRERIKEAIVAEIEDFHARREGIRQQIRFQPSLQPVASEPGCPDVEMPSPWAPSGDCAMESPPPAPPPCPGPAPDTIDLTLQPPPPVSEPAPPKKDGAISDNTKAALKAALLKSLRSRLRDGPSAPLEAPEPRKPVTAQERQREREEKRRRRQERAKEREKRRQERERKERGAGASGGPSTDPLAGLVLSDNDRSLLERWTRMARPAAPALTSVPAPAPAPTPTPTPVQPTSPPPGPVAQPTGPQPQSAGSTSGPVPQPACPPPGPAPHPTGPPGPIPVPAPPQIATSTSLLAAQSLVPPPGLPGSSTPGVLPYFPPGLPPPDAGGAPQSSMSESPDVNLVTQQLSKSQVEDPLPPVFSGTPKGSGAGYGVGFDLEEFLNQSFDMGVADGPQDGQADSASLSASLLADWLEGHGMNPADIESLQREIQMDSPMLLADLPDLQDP
# Sequence of ATP-dependent translocase ABCB1 (Homo sapiens) (P08183 whole entry, looked up): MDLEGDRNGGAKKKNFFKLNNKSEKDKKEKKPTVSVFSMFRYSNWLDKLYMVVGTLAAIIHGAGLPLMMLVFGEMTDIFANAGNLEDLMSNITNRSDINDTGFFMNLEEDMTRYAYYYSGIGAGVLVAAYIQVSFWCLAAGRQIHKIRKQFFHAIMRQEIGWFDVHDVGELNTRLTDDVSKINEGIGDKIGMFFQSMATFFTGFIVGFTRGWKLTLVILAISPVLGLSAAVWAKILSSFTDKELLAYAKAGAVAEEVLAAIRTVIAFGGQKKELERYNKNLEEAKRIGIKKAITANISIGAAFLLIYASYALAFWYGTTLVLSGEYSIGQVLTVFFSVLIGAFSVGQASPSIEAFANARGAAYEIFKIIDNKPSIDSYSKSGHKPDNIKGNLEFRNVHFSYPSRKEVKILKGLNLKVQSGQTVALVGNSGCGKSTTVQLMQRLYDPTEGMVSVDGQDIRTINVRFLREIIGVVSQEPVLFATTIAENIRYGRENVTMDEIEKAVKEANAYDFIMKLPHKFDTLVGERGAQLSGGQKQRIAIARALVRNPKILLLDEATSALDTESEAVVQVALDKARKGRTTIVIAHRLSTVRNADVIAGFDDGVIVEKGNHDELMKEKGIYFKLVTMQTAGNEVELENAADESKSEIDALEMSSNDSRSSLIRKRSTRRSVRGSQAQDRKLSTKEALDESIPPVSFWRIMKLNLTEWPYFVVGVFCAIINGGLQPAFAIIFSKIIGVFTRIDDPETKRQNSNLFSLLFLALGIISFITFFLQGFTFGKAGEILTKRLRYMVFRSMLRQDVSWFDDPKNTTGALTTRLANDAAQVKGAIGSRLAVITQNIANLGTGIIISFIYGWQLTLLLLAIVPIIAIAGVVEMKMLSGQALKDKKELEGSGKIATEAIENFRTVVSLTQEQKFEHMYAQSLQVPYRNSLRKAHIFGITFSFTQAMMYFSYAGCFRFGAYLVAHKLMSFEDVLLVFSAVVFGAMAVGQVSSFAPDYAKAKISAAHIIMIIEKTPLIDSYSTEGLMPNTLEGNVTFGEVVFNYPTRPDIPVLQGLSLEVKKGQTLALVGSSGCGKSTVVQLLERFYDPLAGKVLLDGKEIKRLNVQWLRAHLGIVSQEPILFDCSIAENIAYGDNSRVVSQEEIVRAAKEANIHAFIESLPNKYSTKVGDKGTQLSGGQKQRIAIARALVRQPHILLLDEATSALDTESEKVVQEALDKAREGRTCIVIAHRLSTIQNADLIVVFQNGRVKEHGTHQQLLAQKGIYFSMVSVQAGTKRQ
compound,measurement,setting,value
c1ccc(CCCN2CCN(CCOC(c3ccccc3)c3ccccc3)CC2)cc1,period change,[1],-0.025 h (inactive)
same,inhibition,[2],0% (inactive)
same,fluorescence ratio (interference),[3],1 (inactive)
same,remaining activity,[4],117% (inactive)
same,remaining activity,[5],104% (inactive)
same,AC50,[6],20.9 µM (active)
same,AC50,[7],23.5 µM (active)
same,fold change,[8]; stronger effect = lower value,1.21 (inactive) and 0.966 (inactive)
same,fold change,[8]; [22],1.16 and 0.645
same,cell count,[8]; [23],3120 and 2750
same,cell count,[8]; [24],2580 and 2850
same,outcome,[9],inactive
same,z-score,[10],-1.04 (inactive) and -1.21 (inactive)
CCCCCCCCCCNCCC (tested in a mixture with another compound),parasite load remaining,[11],23% (inactive)
same,viability,[11],92.6%
same,red/green cell ratio (normalised),"[12]; counts scaled to control wells, 1 = unselective",0.92 (inactive)
same,normalised cell number,[12]; [25],1.01
same,normalised cell number,[12]; [26],0.93
same,fold change,[8]; [27],0.945 (inactive)
same,fold change,[8]; [22],1.32
same,cell count,[8]; [23],11300
same,cell count,[8]; [24],11900
CN1CCC(c2c[nH]c3ccc(O)cc23)CC1,period change,[1],-0.16 h (inactive)
same,inhibition,[2],-2% (inactive)
same,fluorescence ratio (interference),[3],1 (inactive)
same,remaining activity,[4],116% (inactive)
same,remaining activity,[5],119% (inactive)
same,fold change,[8]; stronger effect = lower value,1.01 (inactive)
same,fold change,[8]; [27],0.949 (inactive) and 0.908 (inactive)
same,fold change,[8]; [22],1.73 and 0.894 and 0.857
same,cell count,[8]; [23],10800 and 7640 and 9030
same,cell count,[8]; [24],10700 and 8050 and 9950
same,outcome,[9],inactive
same,z-score,"[13]; MELAS cybrid survival, CellTiter-Glo 48 h, stronger effect = higher value",-0.212 (inactive)
same,z-score,"[13]; Rieske KO mouse fibroblast survival, CellTiter-Glo 72 h",-0.062
same,z-score,[10],0.06 (inactive) and -0.325 (inactive)
C[C@@H](N)Cc1cnc[nH]1,period change,[1],-0.03 h (inactive)
same,inhibition,[2],-1% (inactive)
same,fluorescence ratio (interference),[3],1 (inactive)
same,remaining activity,[4],120% (inactive)
same,remaining activity,[5],105% (inactive)
same,fold change,[8]; stronger effect = lower value,0.943 (inactive)
same,fold change,[8]; [27],1.02 (inactive)
same,fold change,[8]; [22],0.922 and 0.657
same,cell count,[8]; [23],9840 and 7980
same,cell count,[8]; [24],10400 and 7800
same,outcome,[9],inactive
same,z-score,[10],0.195 (inactive) and -0.325 (inactive)
Cc1[nH]c2ccc(O)cc2c1CCN,period change,[1],0.13 h (inactive)
same,inhibition,[2],-6% (inactive)
same,fluorescence ratio (interference),[3],0.9 (inactive)
same,remaining activity,[4],104% (inactive)
same,remaining activity,[5],118% (inactive)
same,fold change,[8]; stronger effect = lower value,1.04 (inactive) and 1.02 (inactive)
same,fold change,[8]; [22],0.914 and 0.703
same,cell count,[8]; [23],10800 and 9460
same,cell count,[8]; [24],10400 and 9310
same,outcome,[9],inactive
same,z-score,[10],0.345 (inactive) and -0.12 (inactive)
CCCN1CCO[C@@H]2c3cc(O)ccc3OC[C@H]21,period change,[1],-0.065 hour (inactive) and 0.1 hour (inactive)
same,inhibition,[2],-4% (inactive) and -2% (inactive)
same,fluorescence ratio (interference),[3],1 (inactive)
same,remaining activity,[4],109% (inactive)
same,remaining activity,[5],102% (inactive)
same,outcome,[14],inactive
same,outcome,[15],inactive
same,outcome,[6],inactive
same,outcome,[7],inactive
same,outcome,[16],inactive
same,outcome,[17],inactive
same,outcome,[18],inactive
same,fold change,[8]; stronger effect = lower value,0.978 (inactive) and 0.932 (inactive)
same,fold change,[8]; [22],1.67 and 0.977
same,cell count,[8]; [23],9750 and 8460
same,cell count,[8]; [24],9980 and 9070
same,z-score,[10],0.53 (inactive) and -0.06 (inactive)
c1cncc(C2=NCCC2)c1,fluorescence slope change,[19],24.1% (inactive)
same,survival,[20],4.17 (inactive)
same,parasite load remaining,[11],113% (inactive)
same,viability,[11],106%
same,red/green cell ratio (normalised),[12],0.94 (inactive)
same,normalised cell number,[12]; [25],1
same,normalised cell number,[12]; [26],0.94
same,fold change,[8]; stronger effect = lower value,0.891 (inactive)
same,fold change,[8]; [22],1.54
same,cell count,[8]; [23],7680
same,cell count,[8]; [24],8620
same,luciferase signal,[21],48 AU (inactive)
Oc1ccc2c3c1O[C@H]1c4[nH]c5c(c4C[C@@]4(O)[C@@H](C2)N(CC2CC2)CC[C@]314)C[C@@]1(O)[C@H]2Cc3ccc(O)c4c3[C@@]1(CCN2CC1CC1)[C@H]5O4,period change,[1],-0.025 h (inactive)
same,inhibition,[2],-2% (inactive)
same,fluorescence ratio (interference),[3],1 (inactive)
same,remaining activity,[4],103% (inactive)
same,remaining activity,[5],120% (inactive)
same,outcome,[15],inactive
same,outcome,[6],inactive
same,outcome,[7],inactive
same,outcome,[17],inactive
same,fold change,[8]; stronger effect = lower value,1.09 (inactive) and 0.956 (inactive)
same,fold change,[8]; [22],1.04 and 0.836
same,cell count,[8]; [23],10400 and 9420
same,cell count,[8]; [24],9540 and 9850
same,z-score,[10],0.855 (inactive) and 1.22 (inactive)
CCCN(CCC)C1Cc2cc(OC)c(OC)cc2C1,period change,[1],-0.045 h (inactive)
same,inhibition,[2],-2% (inactive)
same,fluorescence ratio (interference),[3],1 (inactive)
same,remaining activity,[4],120% (inactive)
same,remaining activity,[5],106% (inactive)
same,fold change,[8]; stronger effect = lower value,0.979 (inactive) and 0.907 (inactive)
same,fold change,[8]; [22],0.924 and 0.563
same,cell count,[8]; [23],9280 and 9110
same,cell count,[8]; [24],9480 and 10000
same,outcome,[9],inactive
same,z-score,[10],0.43 (inactive) and 0.01 (inactive)
C#CCOC(=O)C1=CCCN(C)C1,period change,[1],-0.055 h (inactive)
same,inhibition,[2],-1% (inactive)
same,fluorescence ratio (interference),[3],1 (inactive)
same,remaining activity,[4],105% (inactive)
same,remaining activity,[5],121% (inactive)
same,fold change,[8]; stronger effect = lower value,1.05 (inactive)
same,fold change,[8]; [27],0.926 (inactive)
same,fold change,[8]; [22],1.99 and 0.981
same,cell count,[8]; [23],10200 and 8480
same,cell count,[8]; [24],9640 and 9160
same,outcome,[9],inactive
same,z-score,[10],-0.93 (inactive) and -0.57 (inactive)
CC(=O)NCCc1c[nH]c2ccccc12,period change,[1],0.04 h (inactive)
same,inhibition,[2],-3% (inactive)
same,fluorescence ratio (interference),[3],0.9 (inactive)
same,remaining activity,[4],90.2% (inactive)
same,remaining activity,[5],105% (inactive)
same,fold change,[8]; stronger effect = lower value,1.01 (inactive) and 0.947 (inactive)
same,fold change,[8]; [22],0.736 and 0.687
same,cell count,[8]; [23],10200 and 9110
same,cell count,[8]; [24],10200 and 9620
same,outcome,[9],inactive
same,z-score,[10],0.505 (inactive) and 0.035 (inactive)
